PubChem BioAssay AID1159580 (chemical genetic matrix, 2015)
Screen size: about 5,500 compounds; about 2,000 (36%) were called active. Inconclusive results (about 18%) are left out. Rule as the data show it: active = normalized growth mostly below about 0.91 (no sharp cut-off); inconclusive = no clear call, values can overlap the other calls; inactive = mostly above about 0.92. This is one part of the list.

Test: chemical genetic growth profiling, strain panel (AID 1159580);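 also: tested at 20 µM; growth read once vehicle control cultures reached saturation at 30 °C; 1 = growth at the plate median or of vehicle wells; lower values mean less growth of the strain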
Conditions: growth OD

Measured: normalized growth

CC(=O)N=c1sc(S(N)(=O)=O)nn1C
inactive: S. cerevisiae deletion strains, locus YJR075W, strain HOC1, hits give low values 1 | S. cerevisiae deletion strains, locus YKL009W, strain mrt4, hits give low values 1 | S. cerevisiae deletion strains, locus YKL068W, hits give low values 1 | S. cerevisiae deletion strains, locus YKL085W, strain MDH1 (second series), hits give low values 1.01 | S. cerevisiae deletion strains, locus YKL085W, strain MDH1, hits give low values 1.01 | S. cerevisiae deletion strains, locus YKL160W, strain elf1, hits give low values 1.01 | S. cerevisiae deletion strains, locus YKL190W, strain CNB1, hits give low values 1.01 | S. cerevisiae deletion strains, locus YKR001C, strain vps1, hits give low values 0.998 | S. cerevisiae deletion strains, locus YKR026C, strain gcn3, hits give low values 1.01 | S. cerevisiae deletion strains, locus YKR091W, strain srl3, hits give low values 1 | S. cerevisiae deletion strains, locus YLL001W, strain dnm1, hits give low values 1.01 | S. cerevisiae deletion strains, locus YLL026W, hits give low values 1.01 | S. cerevisiae deletion strains, locus YLL041C, strain sdh2, hits give low values 1.01 | S. cerevisiae deletion strains, locus YLR027C, strain aat2, hits give low values 1.01 | S. cerevisiae deletion strains, locus YLR039C, strain RIC1, hits give low values 1.02 | S. cerevisiae deletion strains, locus YLR058C, strain SHM2, hits give low values 1.01 | S. cerevisiae deletion strains, locus YLR102C, strain apc9, hits give low values 1 | S. cerevisiae deletion strains, locus YLR113W, strain HOG1, hits give low values 1.07 | S. cerevisiae deletion strains, locus YLR221C, strain rsa3, hits give low values 1 | S. cerevisiae deletion strains, locus YLR258W, strain gsy2, hits give low values 1.01 | S. cerevisiae deletion strains, locus YLR262C, strain YPT6 (second series), hits give low values 1.02 | S. cerevisiae deletion strains, locus YLR262C, strain YPT6, hits give low values 1.04 | S. cerevisiae deletion strains, locus YLR268W, strain sec22, hits give low values 1 | S. cerevisiae deletion strains, locus YLR320W, strain mms22, hits give low values 1.04 | S. cerevisiae deletion strains, locus YLR330W, strain CHS5, hits give low values 1.01 | S. cerevisiae deletion strains, locus YLR342W, strain FKS1 (second series), hits give low values 1.08 | S. cerevisiae deletion strains, locus YLR342W, strain FKS1, hits give low values 1.02 | S. cerevisiae deletion strains, locus YLR357W, strain rsc2, hits give low values 1.03 | S. cerevisiae deletion strains, locus YLR370C, strain arc18, hits give low values 1.01 | S. cerevisiae deletion strains, locus YLR371W, strain rom2, hits give low values 1.02 | S. cerevisiae deletion strains, locus YLR384C, strain iki3, hits give low values 1 | S. cerevisiae deletion strains, locus YLR418C, strain cdc73, hits give low values 1.04 | S. cerevisiae deletion strains, locus YML016C, strain PPZ1, hits give low values 1.01 | S. cerevisiae deletion strains, locus YML032C, strain rad52, hits give low values 0.993 | S. cerevisiae deletion strains, locus YML120C, strain ndi1, hits give low values 1 | S. cerevisiae deletion strains, locus YML124C, strain tub3, hits give low values 1.01 | S. cerevisiae deletion strains, locus YMR058W, strain fet3, hits give low values 1.01 | S. cerevisiae deletion strains, locus YMR078C, strain ctf18, hits give low values 1.01 | S. cerevisiae deletion strains, locus YMR125W, strain sto1, hits give low values 1.01 | S. cerevisiae deletion strains, locus YMR129W, hits give low values 1.01 | S. cerevisiae deletion strains, locus YMR205C, strain PFK2, hits give low values 1.01 | S. cerevisiae deletion strains, locus YMR223W, strain ubp8, hits give low values 1.03 | S. cerevisiae deletion strains, locus YMR231W, strain pep5, hits give low values 1.01 | S. cerevisiae deletion strains, locus YMR307W, strain GAS1, hits give low values 1.03 | S. cerevisiae deletion strains, locus YNL067W, strain RPL9B, hits give low values 0.988 | S. cerevisiae deletion strains, locus YNL071W, strain lat1, hits give low values 1.01 | S. cerevisiae deletion strains, locus YNL128W, strain TEP1, hits give low values 1.04 | S. cerevisiae deletion strains, locus YNL153C, strain GIM3, hits give low values 0.979 | S. cerevisiae deletion strains, locus YNL183C, strain NPR1, hits give low values 0.984 | S. cerevisiae deletion strains, locus YNL209W, strain ssb2, hits give low values 1.01 | S. cerevisiae deletion strains, locus YNL233W, strain BNI4, hits give low values 0.967 | S. cerevisiae deletion strains, locus YNL248C, strain rpa49, hits give low values 1.02 | S. cerevisiae deletion strains, locus YNL250W, strain rad50, hits give low values 1.04 | S. cerevisiae deletion strains, locus YNL271C, strain bni1, hits give low values 1 | S. cerevisiae deletion strains, locus YNL298W, strain CLA4, hits give low values 1.01 | S. cerevisiae deletion strains, locus YNL307C, strain MCK1, hits give low values 1.02 | S. cerevisiae deletion strains, locus YNL322C, strain KRE1 (second series), hits give low values 1.01 | S. cerevisiae deletion strains, locus YNR049C, strain mso1, hits give low values 1.01 | S. cerevisiae deletion strains, locus YNR052C, strain pop2, hits give low values 1.02 | S. cerevisiae deletion strains, locus YOL006C, strain TOP1, hits give low values 0.974 | S. cerevisiae deletion strains, locus YOL012C, strain htz1 1.13 | S. cerevisiae deletion strains, locus YOL147C, strain pex11, hits give low values 1.01 | S. cerevisiae deletion strains, locus YOR001W, strain rrp6, hits give low values 1.01 | S. cerevisiae deletion strains, locus YOR061W, strain CKA2, hits give low values 1.01 | S. cerevisiae deletion strains, locus YOR069W, strain VPS5, hits give low values 1.01 | S. cerevisiae deletion strains, locus YOR070C, strain gyp1, hits give low values 1.02 | S. cerevisiae deletion strains, locus YOR080W, strain dia2, hits give low values 1.02 | S. cerevisiae deletion strains, locus YOR083W, strain WHI5, hits give low values 1.01 | S. cerevisiae deletion strains, locus YOR106W, strain vam3, hits give low values 1.01 | S. cerevisiae deletion strains, locus YOR136W, strain idh2, hits give low values 0.997 | S. cerevisiae deletion strains, locus YOR144C, strain elg1, hits give low values 0.997 | S. cerevisiae deletion strains, locus YOR184W, strain ser1, hits give low values 1.02 | S. cerevisiae deletion strains, locus YOR231W, strain MKK1, hits give low values 1.08 | S. cerevisiae deletion strains, locus YOR265W, strain rbl2, hits give low values 1.01 | S. cerevisiae deletion strains, locus YOR270C, strain vph1, hits give low values 1.02 | S. cerevisiae deletion strains, locus YOR290C, strain snf2, hits give low values 1.03 | S. cerevisiae deletion strains, locus YOR316C, strain cot1, hits give low values 1 | S. cerevisiae deletion strains, locus YPL051W, strain arl3, hits give low values 1.01 | S. cerevisiae deletion strains, locus YPL055C, strain LGE1, hits give low values 0.939 | S. cerevisiae deletion strains, locus YPL078C, strain atp4, hits give low values 1.01 | S. cerevisiae deletion strains, locus YPL106C, strain sse1, hits give low values 1.03 | S. cerevisiae deletion strains, locus YPL240C, strain hsp82, hits give low values 1.01 | S. cerevisiae deletion strains, locus YPL241C, strain CIN2, hits give low values 1.01 | S. cerevisiae deletion strains, locus YPL256C, strain CLN2, hits give low values 1.08 | S. cerevisiae deletion strains, locus YPR119W, strain clb2, hits give low values 1 | S. cerevisiae deletion strains, locus YPR141C, strain kar3, hits give low values 1.01 | S. cerevisiae deletion strains, locus YPR163C, strain tif3, hits give low values 1.01 | S. cerevisiae deletion strains, locus YPR167C, strain met16, hits give low values 1 | S. cerevisiae deletion strains, strain wtn01, hits give low values 1 | S. cerevisiae strains, strain wild type, hits give low values 1
